PubChem BioAssay (NCI)
“And” between values parts separate entries of the source, which are not always exact repeats. Equal values may be shown once. About 83,000 compounds went through this panel and 20% of them were active in at least one assay; those are over-represented in the sample as a whole.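 How to read the values: 0–100, growth inhibition (40 = 60% inhibited); 0, no net growth; -100 to 0, cell death (-40 = 40% of starting cells died; -100 = all dead).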 The source made the active and inactive calls. The calls were made as follows: active = growth percent below 10; inactive = the rest.

Key:
Test in all cases: NCI-60 one-dose screen, 48 h (100 = growth as untreated, 0 = no growth, -100 = all killed)
Details in all cases: 10 µM unless noted
[1] = test system: DU-145 prostate
[2] = test system: K-562 leukemia
[3] = test system: MALME-3M melanoma
[4] = test system: MDA-MB-231 breast
[5] = test system: RXF 393 renal
[6] = test system: SF-268 CNS
[7] = test system: SF-295 CNS
[8] = test system: SF-539 CNS
[9] = test system: M14 melanoma
[10] = test system: UACC-257 melanoma

Row | SMILES | growth [1] | growth [2] | growth [3] | growth [4] | growth [5] | growth [6] | growth [7] | growth [8] | growth [9] | growth [10]
1 | Nc1ccc2ccc(N)cc2c1 | 96.1% (inactive) | 57.3% (inactive) | 33.1% (inactive) | 62.1% (inactive) | 88.1% (inactive) | 84.3% (inactive) | 72.1% (inactive) | 107% (inactive) | 84.1% (inactive) | –
2 | Nc1ncnc2c1ncn2C1CC(O)C(CO)O1 (stereo not drawn) | 125% (inactive) and 118% (inactive) | 116% (inactive) and 96.6% (inactive) | 220% (inactive) and 110% (inactive) | 112% (inactive) and 119% (inactive) | 109% (inactive) | 116% (inactive) and 107% (inactive) | 82.6% (inactive) and 95% (inactive) | 89.6% (inactive) and 121% (inactive) | 113% (inactive) and 103% (inactive) | 102% (inactive)
3 | CCCCCCCCCCCCCCCCOc1ccc(C)cc1 | 110% (inactive) | 108% (inactive) | 103% (inactive) | 100% (inactive) | 118% (inactive) | 114% (inactive) | – | 93.2% (inactive) | 111% (inactive) | 111% (inactive)
4 | CC1=C(/C=C/C(C)=C/C=C/C(C)=C/C(=O)Nc2ccc(O)cc2)C(C)(C)CCC1 | 68.4% (inactive) | – | 76.1% (inactive) | 54.5% (inactive) | 60.8% (inactive) | 60.8% (inactive) | 4.64% (active) | -32.7% (active) | 53.5% (inactive) | 76.7% (inactive)
5 | O=C1OC(Oc2ccc(Br)cc2)(c2ccccc2)c2ccccc21 (stereo not drawn) | 97.1% (inactive) and 84.1% (inactive) | 70.1% (inactive) | 89.5% (inactive) | 86.4% (inactive) and 107% (inactive) | 82.7% (inactive) and 82.3% (inactive) | 91.7% (inactive) and 76% (inactive) | 83.1% (inactive) and 82.3% (inactive) | 104% (inactive) and 98.5% (inactive) | 96.4% (inactive) and 98.2% (inactive) | 88.5% (inactive) and 90.9% (inactive)
6 | O=C(CCc1ccc(O)cc1)N/N=C/c1cc(Br)ccc1O | 63.2% (inactive) | 15.4% (inactive) | 87.1% (inactive) | 59.7% (inactive) | 76.6% (inactive) | 48.3% (inactive) | – | 39.9% (inactive) | 39.9% (inactive) | 55.5% (inactive)
7 | CCOC(=O)C(CNc1ccccc1)C(=O)OCC | 109% (inactive) | 100% (inactive) | 115% (inactive) | 103% (inactive) | 98.4% (inactive) | 100% (inactive) | 101% (inactive) | 101% (inactive) | 109% (inactive) | –
8 | O=C(Cc1cccc2ccccc12)N/N=C/c1ccc2c(c1)CCC2 | 96.6% (inactive) | 17.3% (inactive) | 63.6% (inactive) | 75% (inactive) | 86% (inactive) | 82.3% (inactive) | – | 83% (inactive) | 77.9% (inactive) | 87.3% (inactive)
9 | CN1CCN(CCC=C2c3ccccc3Sc3ccc(S(=O)(=O)N(C)C)cc32)CC1 | 88.1% (inactive) and 101% (inactive) | 1.04% (active) and -15.5% (active) | -13.1% (active) and 40.5% (inactive) | 42.8% (inactive) and 69.3% (inactive) | 30.4% (inactive) and 60% (inactive) | – | – | – | -67% (active) and -79.2% (active) | -83.1% (active) and -57.7% (active)
10 | CCOC(=O)c1sc(N)nc1-c1ccccc1 | 113% (inactive) | 96% (inactive) | 120% (inactive) | 117% (inactive) | 102% (inactive) | 108% (inactive) | – | 88.4% (inactive) | 99.7% (inactive) | 98.1% (inactive)
11 | Cc1nnc(NC/C=C/c2ccccc2)s1 | 104% (inactive) and 106% (inactive) | 87.9% (inactive) and 94.2% (inactive) | 99.6% (inactive) | 105% (inactive) and 120% (inactive) | 102% (inactive) | 102% (inactive) and 97.3% (inactive) | 99.7% (inactive) | 109% (inactive) and 101% (inactive) | 101% (inactive) and 104% (inactive) | 96.9% (inactive)
12 | Nc1ccccc1SC1CC(=O)N(c2cccc3ccccc23)C1=O (stereo not drawn) | 111% (inactive) | 90.2% (inactive) | 101% (inactive) | 91.9% (inactive) | 93% (inactive) | 98.1% (inactive) | 94.7% (inactive) | 95.6% (inactive) | 105% (inactive) | –
13 | CCN(CC)CCc1nc(-c2ccccc2)no1 | – | 118% (inactive) | 86.2% (inactive) and 120% (inactive) | 67.6% (inactive) and 110% (inactive) | 74.5% (inactive) and 113% (inactive) | 79.9% (inactive) and 98.3% (inactive) | 105% (inactive) and 101% (inactive) | 83.5% (inactive) and 109% (inactive) | 87.9% (inactive) and 98.5% (inactive) | 87.2% (inactive) and 90.3% (inactive)
14 | O=C(O)CSCc1nc2ccccc2[nH]1 | 111% (inactive) | – | 127% (inactive) | 98.4% (inactive) | 112% (inactive) | 99.2% (inactive) | 112% (inactive) | 103% (inactive) | 97.4% (inactive) | 111% (inactive)
15 | S=C(S)N1CCCC1 | 105% (inactive) and 128% (inactive) | 39.6% (inactive) and 76.5% (inactive) | 96.1% (inactive) and 99.7% (inactive) | 92.3% (inactive) and 125% (inactive) | 112% (inactive) and 125% (inactive) | 97% (inactive) and 116% (inactive) | 112% (inactive) and 103% (inactive) | 110% (inactive) and 128% (inactive) | 93.8% (inactive) and 101% (inactive) | 96.5% (inactive) and 92.6% (inactive)
16 | C[N+](C)(C)CN1C(=O)c2ccccc2C1=O | 113% (inactive) | 92% (inactive) | – | 114% (inactive) | 105% (inactive) | 110% (inactive) | – | 99.5% (inactive) | 103% (inactive) | 97.8% (inactive)
17 | CCCCCCCCCCCCOc1ccccc1C=O | 111% (inactive) | 83.7% (inactive) | – | 102% (inactive) | 110% (inactive) | 97.5% (inactive) | 99% (inactive) | 102% (inactive) | 101% (inactive) | 96.8% (inactive)
18 | OCc1ccccn1 | 100% (inactive) | – | 115% (inactive) | 114% (inactive) | 111% (inactive) | 107% (inactive) | 94.7% (inactive) | 104% (inactive) | 108% (inactive) | 104% (inactive)
